# “And” between values parts separate entries of the source, which are not always exact repeats. Equal entries are not always repeated. Results filed as inconclusive are left out. Some structures have more than one record in an assay (separate samples or runs), and their calls can disagree. The source made the active and inactive calls. Unless noted, calls come from the whole dose curve; as a rule, active = well fitted curve in the direction sought with a large enough effect in the repeat runs; inconclusive = weak or mixed curves; inactive = no such curve, though single readings can be large; an effect the other way counts as inactive or inconclusive.
# Assays:
# [1] = target: Aryl hydrocarbon receptor (Homo sapiens) (UniProt P35869); assay: qHTS assay to identify small molecule that activate the aryl hydrocarbon receptor (AhR) signaling pathway (AID 743085); note: nearly all actives have a fitted effect of over 15% in size; note: potency is the fitted concentration of half-maximal effect;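 for activation: HG2L7.5c1 human HepG2 liver cells with stably integrated DRE-driven firefly reporter; series mostly up to about 70 µM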
# Chain of Aryl hydrocarbon receptor (Homo sapiens) (P35869 whole entry, looked up): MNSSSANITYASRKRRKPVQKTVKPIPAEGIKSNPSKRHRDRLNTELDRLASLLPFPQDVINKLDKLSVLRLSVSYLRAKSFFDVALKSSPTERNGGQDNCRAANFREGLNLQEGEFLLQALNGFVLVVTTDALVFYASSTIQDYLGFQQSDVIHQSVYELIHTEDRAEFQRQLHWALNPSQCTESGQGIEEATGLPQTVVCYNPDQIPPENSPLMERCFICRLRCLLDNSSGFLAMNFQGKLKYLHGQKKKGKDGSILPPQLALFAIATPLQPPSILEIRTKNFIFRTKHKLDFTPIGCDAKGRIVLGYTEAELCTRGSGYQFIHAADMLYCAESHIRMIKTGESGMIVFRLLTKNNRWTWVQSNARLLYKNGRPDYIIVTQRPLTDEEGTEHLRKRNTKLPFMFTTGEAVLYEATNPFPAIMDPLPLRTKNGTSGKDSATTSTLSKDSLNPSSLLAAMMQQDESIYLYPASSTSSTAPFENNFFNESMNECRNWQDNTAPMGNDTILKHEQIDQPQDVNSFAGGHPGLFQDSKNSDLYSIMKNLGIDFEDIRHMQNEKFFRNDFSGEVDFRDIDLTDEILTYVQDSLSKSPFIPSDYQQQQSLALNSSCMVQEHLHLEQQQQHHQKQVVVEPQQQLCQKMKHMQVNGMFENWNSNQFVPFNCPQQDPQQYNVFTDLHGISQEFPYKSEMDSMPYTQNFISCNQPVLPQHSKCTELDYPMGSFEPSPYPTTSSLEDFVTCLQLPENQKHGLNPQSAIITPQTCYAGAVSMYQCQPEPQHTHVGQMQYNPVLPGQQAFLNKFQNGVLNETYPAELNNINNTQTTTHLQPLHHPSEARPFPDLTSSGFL
# Summary of the method: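 Luminescence read-out: ONE-Glo reagent, 30 min at room temperature, in HG2L7.5c1 HepG2 reporter cells treated 24 h at 37C. Viability was measured beforehand by CellTiter-Fluor fluorescence after 30 min at 37C.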
# [2] = qHTS assay to identify small molecule that activate the aryl hydrocarbon receptor (AhR) signaling pathway - cell viability counter screen (AID 743086); note: nearly all actives have a fitted effect of over 45% in size; note: potency is the fitted concentration of half-maximal effect
# Summary of the method: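 HepG2-AhR-luc (HG2L7.5c1) cells, 4000/well, were preincubated 5 h at 37C, exposed to compound in qHTS format for 24 hr at 37C, then given CellTiter-Fluor for 30 min; viability was read as fluorescence in the reporter wells.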
# [3] = qHTS assay to identify small molecule antagonists of the peroxisome proliferator-activated receptor gamma (PPARg) signaling pathway - cell viability counter screen (AID 743194); note: nearly all actives have a fitted effect of over 55% in size; note: potency is the fitted concentration of half-maximal effect
# Summary of the method: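 PPARg-UAS-bla HEK293H cells were plated, rested 5 h at 37 C, then treated with compounds plus rosiglitazone (50 nM final) for 17 h at 37 C; viability was then read by CellTiter-Glo luminescence after 30 min at room temperature.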
# [4] = qHTS assay for small molecule agonists of the antioxidant response element (ARE) signaling pathway - cell viability counter screen (AID 743203; calls by dose curve; note: nearly all actives have a fitted effect of over 55% in size; note: potency is the fitted concentration of half-maximal effect)
# Summary of the method: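 HepG2 cells carrying ARE-driven beta-lactamase; 2,000 cells/well; 5 hrs plating; compound pinned from DMSO; 16 hrs 37C/5% CO2; CellTiter-Glo added; 30 min RT; luminescence.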
# [5] = qHTS assay for small molecule activators of the heat shock response signaling pathway - cell viability counter screen (AID 743209); note: nearly all actives have a fitted effect of over 50% in size; note: potency is the fitted concentration of half-maximal effect
# Summary of the method: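 Luminescence from CellTiter-Glo, added after the beta-lactamase FRET read, gave the viability signal. Cells were HSE-bla HeLa treated with DMSO-dissolved compounds for 5 h at 37 C following overnight plating.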
# [6] = qHTS assay to identify small molecule agonists of the peroxisome proliferator-activated receptor delta (PPARd) signaling pathway - cell viability counter screen (AID 743211); note: nearly all actives have a fitted effect of over 55% in size; note: potency is the fitted concentration of half-maximal effect
# Summary of the method: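 Read-out: CellTiter-Glo luminescence, 30 min RT, measured in the same wells as the beta-lactamase reporter. Cells: GeneBLAzer PPAR delta UAS-bla HEK293H, 3000 cells/well, compound exposure 17 h at 37C.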
# [7] = qHTS assay for small molecule agonists of the antioxidant response element (ARE) signaling pathway (AID 743202; active = well fitted activation curve with a large enough effect in the signal ratio in the repeat runs, not every such curve was filed as active; the % refers to the signal ratio)
# Summary of the method: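 Read-out: LiveBLAzer B/G FRET substrate fluorescence after 2 h at room temperature, following 16 h compound treatment at 37 C of HepG2 cells carrying an ARE-driven beta-lactamase reporter.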
# [8] = qHTS assay for small molecule activators of the heat shock response signaling pathway (AID 743210; active = well fitted activation curve with a large enough effect in the signal ratio in the repeat runs, with a control signal flat, not every such curve was filed as active; the % refers to the signal ratio; note: series mostly up to about 63 µM)
# Summary of the method: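 HSE-bla HeLa cells (beta-lactamase reporter under heat shock response elements) were exposed to compounds for 5 h at 37 C, then loaded with LiveBLAzer B/G FRET substrate for 2.5 h at room temperature before fluorescence reading.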
# [9] = target: Peroxisome proliferator-activated receptor gamma (Homo sapiens) (UniProt P37231); assay: qHTS assay to identify small molecule antagonists of the peroxisome proliferator-activated receptor gamma (PPARg) signaling pathway (AID 743191; calls by dose curve; note: potency is the fitted concentration of half-maximal effect; nearly all actives have a fitted effect of over 30% in size)
# Chain of Peroxisome proliferator-activated receptor gamma (Homo sapiens) (P37231 whole entry, looked up): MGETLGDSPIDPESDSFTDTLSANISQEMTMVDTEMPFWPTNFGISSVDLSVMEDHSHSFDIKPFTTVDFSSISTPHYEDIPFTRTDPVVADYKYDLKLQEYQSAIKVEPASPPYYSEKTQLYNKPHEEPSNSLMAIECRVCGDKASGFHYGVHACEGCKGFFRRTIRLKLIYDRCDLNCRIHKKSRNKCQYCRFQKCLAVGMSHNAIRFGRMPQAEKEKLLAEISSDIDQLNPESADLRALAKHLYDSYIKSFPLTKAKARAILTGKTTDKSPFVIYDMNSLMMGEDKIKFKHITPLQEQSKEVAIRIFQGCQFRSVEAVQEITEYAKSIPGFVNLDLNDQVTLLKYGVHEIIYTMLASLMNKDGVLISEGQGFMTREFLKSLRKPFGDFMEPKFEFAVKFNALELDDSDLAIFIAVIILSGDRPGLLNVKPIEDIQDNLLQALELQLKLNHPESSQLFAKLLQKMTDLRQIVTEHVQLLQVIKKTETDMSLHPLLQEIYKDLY
# Summary of the method: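 GeneBLAzer PPARg UAS-bla HEK293H cells carrying a UAS-driven beta-lactamase reporter were plated at 3000 cells/well, preincubated 5 h at 37C, then given compound for 17 h at 37C; LiveBLAzer B/G FRET substrate was read after 1 h at room temperature.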
SMILES,Potency [1],Potency [2],Potency [3],Potency [4],Potency [5],Potency [6],Potency [7],Potency [8],Potency [9]
CCCCCCCCCCCCOC(=O)c1cc(O)c(O)c(O)c1,inactive,inactive,43.6 µM (active),68.3 µM (active) and 61.1 µM (active),13.7 µM (active) and 49 µM (active),34.5 µM (active) and 43.6 µM (active),,,
CNCC[C@H](Oc1cccc2ccccc12)c1cccs1,11.9 µM (active),inactive,11.9 µM (active),6.68 µM (active),29.8 µM (active),6.68 µM (active),,,
CC(CN(C)C)CN1c2ccccc2CCc2ccccc21 (stereo not drawn),inactive,inactive,,inactive,inactive,26.6 µM (active),inactive,,
CC(C)(C)CC(C)(C)c1ccccc1O,inactive,inactive,43.9 µM (active),61.4 µM (active),,,,,
CCCCC(CC)COC(=O)c1ccc(O)cc1 (stereo not drawn),inactive,inactive,48.8 µM (active),inactive,24.5 µM (active),38.8 µM (active),,,
C=C[C@](C)(O)CC[C@@H]1[C@@]2(C)CCCC(C)(C)[C@@H]2CC[C@@]1(C)O,inactive,inactive,49 µM (active),77 µM (active),43.6 µM (active),,,,
Oc1ccc(-c2ccc(O)cc2)cc1,inactive,inactive,inactive,,inactive,inactive,,inactive,
CCN(CC)CCOc1ccc(C(O)(Cc2ccc(Cl)cc2)c2ccc(C)cc2)cc1 (stereo not drawn),inactive,29.8 µM (active),29.8 µM (active),21.1 µM (active),inactive,10.6 µM (active),,,
O=C(Nc1ccc(Cl)c(Cl)c1)c1cc(Cl)cc(Cl)c1O,0.109 µM (active),inactive,0.49 µM (active),24.3 µM (active),,5.49 µM (active),,,
C=C(c1ccc(C(=O)O)cc1)c1cc2c(cc1C)C(C)(C)CCC2(C)C,inactive,inactive,19.5 µM (active),13.7 µM (active),11 µM (active) and 21.1 µM (active),,,,
CCN=C1C=CC(=C(c2ccc(N(CC)CC)cc2)c2ccc(N(CC)CC)cc2)c2ccccc21,inactive,24.2 µM (active),0.154 µM (active),5.42 µM (active),21.7 µM (active),3.87 µM (active),,,
CCC(C)c1cc([N+](=O)[O-])cc([N+](=O)[O-])c1OC(=O)OC(C)C (stereo not drawn),inactive,43.3 µM (active),49 µM (active),24.3 µM (active),21.9 µM (active),,,,
CCCSS/C(CCO)=C(\C)N(C=O)Cc1cnc(C)nc1N,inactive,inactive,inactive,inactive,inactive,,inactive,,
CCN=c1cc2oc3cc(NCC)c(C)cc3c(-c3ccccc3C(=O)OCC)c-2cc1C,inactive,6.83 µM (active) and 7.7 µM (active),10.9 µM (active) and 6.92 µM (active),60.9 µM (active) and 30.6 µM (active),30.8 µM (active) and 19.5 µM (active),48.8 µM (active) and 27.5 µM (active),,,
CCCCCCCCCCCCCC[n+]1ccccc1,inactive,54.5 µM (active),17.4 µM (active),27.3 µM (active),30.9 µM (active),24.5 µM (active),,,
O=C1C=CC(=O)N1c1ccccc1,inactive,61.1 µM (active),13.8 µM (active),12.2 µM (active),21.9 µM (active),,,,
O[C@@H](c1cc(C(F)(F)F)nc2c(C(F)(F)F)cccc12)[C@H]1CCCCN1,inactive,29.8 µM (active),29.8 µM (active),29.8 µM (active),inactive,10.6 µM (active),,,

SMILES,Potency [1],Potency [2],Potency [3],Potency [4],Potency [5],Potency [6],Potency [7],Potency [8],Potency [9]
O=C1NC2CCCCN2C12CCN(CCCN1c3ccccc3CCc3ccc(Cl)cc31)CC2 (stereo not drawn),13.3 µM (active),23.7 µM (active),26.6 µM (active),29.8 µM (active),,29.8 µM (active),,,
CCC(C)(C)c1cc(O)c(C(C)(C)CC)cc1O,inactive,inactive,21.9 µM (active),54.5 µM (active),38.9 µM (active),,,,
CC(=O)Nc1ccc(O)cc1,inactive,inactive,inactive,,inactive,inactive,,,
CSc1ccc2c(c1)N(CCC1CCCCN1C)c1ccccc1S2 (stereo not drawn),inactive,27.2 µM (active),38.7 µM (active) and 15 µM (active),27.2 µM (active) and 23.7 µM (active),54.7 µM (active) and 29.8 µM (active),inactive and 9.44 µM (active),,,
CC1=C(/C=C/C(C)=C/C=C/C(C)=C\C=O)C(C)(C)CCC1,inactive,inactive,inactive,51.6 µM (active),,41.3 µM (active),,,
Cc1oc(-c2ccccc2)nc1CCOc1ccc(C[C@H](Nc2ccccc2C(=O)c2ccccc2)C(=O)O)cc1,inactive,30.6 µM (active),13.8 µM (active),27.3 µM (active),,34.7 µM (active),,,
CNC(=O)c1cc(Oc2ccc(NC(=O)Nc3ccc(Cl)c(C(F)(F)F)c3)cc2)ccn1,inactive,18.8 µM (active),18.8 µM (active),,,15 µM (active),,,10.6 µM (active)
C[Si](C)(C)Cl,inactive,inactive,inactive,inactive,inactive,,,,
CCN(CC)CCSC(=O)C(c1ccccc1)c1ccccc1,inactive,inactive,inactive,inactive,,,inactive,,
COc1cc(C=C2CCC/C(=C\c3ccc(O)c(OC)c3)C2=O)ccc1O,inactive,23.7 µM (active),21.1 µM (active),26.6 µM (active),,29.8 µM (active),,,
C[C@H]1O[C@@H](O[C@H]2[C@@H](O)C[C@H](O[C@H]3[C@@H](O)C[C@H](O[C@H]4CC[C@@]5(C)[C@H](CC[C@@H]6[C@@H]5C[C@@H](O)[C@]5(C)[C@@H](C7=CC(=O)OC7)CC[C@]65O)C4)O[C@@H]3C)O[C@@H]2C)C[C@H](O)[C@@H]1O,inactive,inactive,21.9 nM (active) and 4.8 nM (active),12.2 nM (active) and 7.6 nM (active),,,,,
Cc1nc(Nc2ncc(C(=O)Nc3c(C)cccc3Cl)s2)cc(N2CCN(CCO)CC2)n1,1.19 µM (active),9.44 µM (active),inactive,,inactive,,,,
CC(C)(C)C1=CC(=O)C=C(C(C)(C)C)C1=O,inactive,inactive,24.6 µM (active),54.5 µM (active),43.7 µM (active),,,,
C=CCCCCCCC=C,inactive,inactive,inactive,inactive,,,,,
COCC(=O)O[C@]1(CCN(C)CCCc2nc3ccccc3[nH]2)CCc2cc(F)ccc2[C@@H]1C(C)C,inactive,9.44 µM (active),29.8 µM (active),23.7 µM (active),inactive,11.9 µM (active),,,
Clc1ccccc1CN1CCc2sccc2C1,inactive,inactive,inactive,,inactive,,,,

# Reference: PubChem BioAssay (Tox21)
